# Inconclusive results are not listed. Entries that show only a call come without a potency. A number with no mark means an inactive call. Calls of active or inactive are those of the source. The call rests on the fitted dose curve; in most records, active means well fitted curve in the direction sought with a large enough effect; inconclusive means small, poorly fitted or top-dose-only effect, or another doubt; inactive means no such curve, though single readings can be large; an effect the other way counts as inactive or inconclusive.
# Legend:
# [1] = target: Cellular tumor antigen p53 (Homo sapiens) (UniProt P04637); experiment: Primary qHTS for small molecule compounds that upregulate eGFP-tagged delta133p53alpha (in N-terminal) cells. (AID 2060322); details: NCI-H358 eGFP-delta133p53alpha fluorescence, 24 h; activation: hits give high values; further: nearly all actives have a fitted effect of over 75% in size; further: potency means the concentration at half of the fitted maximal effect;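 on activation: cells pre-induced with doxycycline then dosed without doxycycline; series mostly up to about 56 µM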
# Cellular tumor antigen p53 (Homo sapiens), sequence (P04637 whole entry, looked up): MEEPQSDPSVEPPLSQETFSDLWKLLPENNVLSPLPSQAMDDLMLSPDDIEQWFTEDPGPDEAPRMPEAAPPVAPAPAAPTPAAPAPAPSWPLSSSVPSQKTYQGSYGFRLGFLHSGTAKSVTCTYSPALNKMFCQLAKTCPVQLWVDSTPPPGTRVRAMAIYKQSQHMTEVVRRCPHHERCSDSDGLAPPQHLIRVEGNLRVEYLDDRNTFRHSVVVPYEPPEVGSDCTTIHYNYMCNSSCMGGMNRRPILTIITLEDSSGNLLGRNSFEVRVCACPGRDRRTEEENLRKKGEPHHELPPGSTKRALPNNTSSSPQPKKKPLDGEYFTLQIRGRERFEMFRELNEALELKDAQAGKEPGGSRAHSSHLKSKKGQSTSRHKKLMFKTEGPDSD
# In short: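 NCI-H358 cells pre-induced 24 h with 10 ng/ml doxycycline for eGFP-delta133p53alpha, plated dox-free and exposed 24 h at 37C to titrated compounds. Fixed, Hoechst-stained; gated GFP peak intensity by laser scanning cytometry, normalized to DMSO (0%) and 57.5 uM 5-azacytidine (100%).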
# [2] = target: Aldehyde dehydrogenase, mitochondrial (Homo sapiens) (UniProt P05091); experiment: qHTS for Inhibitors of the Aldehyde Dehydrogenase Family (ALDH2) Primary screen (AID 2061308); further: nearly all actives have a fitted effect of over 55% in size
# [3] = target: Retinal dehydrogenase 2 (Homo sapiens) (UniProt O94788); experiment: qHTS for Inhibitors of the Aldehyde Dehydrogenase Family (ALDH1A2) Confirmation screens (AID 2061314); further: nearly all actives have a fitted effect of over 65% in size
# [4] = target: Retinaldehyde dehydrogenase 3 (Homo sapiens) (UniProt P47895); experiment: qHTS for Inhibitors of the Aldehyde Dehydrogenase Family (ALDH1A3) Primary screen (AID 2061315); further: potency means the concentration at half of the fitted maximal effect
# [5] = target: Aldehyde dehydrogenase 1A1 (Homo sapiens) (UniProt P00352); experiment: qHTS for Inhibitors of the Aldehyde Dehydrogenase Family (ALDH1A1) Confirmatory screens (AID 2061316); further: nearly all actives have a fitted effect of over 65% in size; further: potency means the concentration at half of the fitted maximal effect
# [6] = BET inhibitor-based combinations targeting novel dependencies in MECOM-rearranged (r) AML: SET-2 cell line (AID 2202231); details: SET-2 AML cells viability, CellTiter-Glo luminescence, 48 h; viability: hits give low values, concentration not given here; further: potency means the concentration at half of the fitted maximal effect; nearly all actives have a fitted effect of over 35% in size
# In short: (§1)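 500 cells/well; 11-pt dose curve; 48 h, standard incubator; CellTiter-Glo luminescence after 15 min RT; DMSO/empty-well normalization; AUC plus Z-AUC (mean-centered within each line).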
# [7] = BET inhibitor-based combinations targeting novel dependencies in MECOM-rearranged (r) AML: OCI-AML3 cell line (AID 2202232); details: Potency: OCI-AML3 viability; further: potency means the concentration at half of the fitted maximal effect; nearly all actives have a fitted effect of over 35% in size
# In short: as §1
# [8] = BET inhibitor-based combinations targeting novel dependencies in MECOM-rearranged (r) AML: HNT-34 cell line (AID 2202234); further: potency means the concentration at half of the fitted maximal effect; nearly all actives have a fitted effect of over 35% in size
# In short: (§2)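 Cells were plated at 500 per well and exposed to each drug across an 11-point dose range for 48 hr at standard incubator conditions. Viability was read by CellTiter-Glo luminescence, and activity was expressed as AUC and per-cell-line Z-transformed AUC.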
# [9] = BET inhibitor-based combinations targeting novel dependencies in MECOM-rearranged (r) AML: UCSD-AML1 cell line (AID 2202235); further: potency means the concentration at half of the fitted maximal effect; nearly all actives have a fitted effect of over 40% in size
# In short: as §2
# [10] = BET inhibitor-based combinations targeting novel dependencies in MECOM-rearranged (r) AML: AML-191 cell line (AID 2202236; further: potency means the concentration at half of the fitted maximal effect; nearly all actives have a fitted effect of over 35% in size)
# In short: as §1
compound,measurement,setting,value
COC(=O)c1ccc(OC(CO)C(O)c2ccc(O)c(OC)c2)c(OC)c1 (stereo not given),activation,[1],9.82%
same,Potency,[2],inactive
same,Potency,[3],inactive
CC1(C)C2CCC1(C)C(OC(=O)C(O)(CC(=O)O)CC(=O)O)C2 (stereo not given),activation,[1],-24.4%
same,Potency,[2],inactive
same,Potency,[3],inactive
same,Potency,[4],inactive
same,Potency,[5],inactive
C=C(C(=O)O)[C@@H]1CC=C(CCC(C)=O)[C@@H](C)CC1,activation,[1],8.93%
same,Potency,[2],inactive
same,Potency,[4],inactive
CC1(C)CC[C@]2(C(=O)O)CC[C@]3(C)C(=CCC4[C@@]5(C)CC[C@H](O[C@H]6O[C@H](C(=O)O)[C@@H](O)[C@H](O[C@@H]7O[C@H](CO)[C@H](O)[C@H](O)[C@H]7O)[C@H]6O)C(C)(C)C5CC[C@]43C)[C@@H]2C1 (stereo not given in full),activation,[1],-5.36%
same,Potency,[2],inactive
same,Potency,[4],inactive
CC1(C)CC[C@]2(C(=O)O[C@@H]3O[C@H](CO)[C@@H](O)[C@H](O)[C@H]3O)CC[C@]3(C)C(=CCC4[C@@]5(C)C[C@@H](O)[C@H](O)[C@@](C)(CO)C5CC[C@]43C)C2[C@@H]1O (stereo not given in full),activation,[1],8.93%
same,Potency,[2],inactive
same,Potency,[3],inactive
same,Potency,[4],inactive
CC1CCCC(SCC(O)C(=O)O)CC(=O)c2c(O)cc(O)cc2CC(=O)O1 (stereo not given),activation,[1],-1.53%
same,Potency,[2],inactive
same,Potency,[4],inactive
O=C1NC(=O)C(c2cnc3ccccn23)=C1c1cn2c3c(cccc13)CN(C(=O)N1CCOCC1)CC2,Potency,[1],23.9 µM (active)
same,Potency,[2],inactive
same,Potency,[3],inactive
same,Potency,[5],12.7 µM (active)
same,Potency,[6],0.118 µM (active)
same,Potency,[7],3.32 µM (active)
same,Potency,[8],0.118 µM (active)
same,Potency,[9],1.05 µM (active)
same,Potency,[10],0.525 µM (active)
CC1OC(O[C@@H]2[C@@H](O)[C@H](OC(=O)[C@]34CCC(C)(C)C[C@H]3C3=CCC5[C@@]6(C)CC[C@H](O[C@@H]7O[C@H](C(=O)O)[C@@H](O)[C@H](O[C@@H]8OC[C@@H](O)[C@H](O)[C@H]8O)[C@H]7O[C@@H]7O[C@H](CO)[C@H](O)[C@H](O)[C@H]7O)[C@@](C)(C=O)C6CC[C@@]5(C)[C@]3(C)C[C@H]4O)O[C@H](C)[C@@H]2OC2OC(C)C(OC3OCC(O)C(O)C3O)C(O)C2O)C(O)C(O)C1O (stereo not given in full),activation,[1],-3.57%
same,"activity change, negative = inhibition",[2],9.81% [at 11.2 µM]
same,"activity change, negative = inhibition",[4],5.21% [at 11.2 µM]
CC1C(=O)CC2C3C(O)CC(C(=O)O)C12CC3(C)C (stereo not given),activation,[1],1.53%
same,Potency,[2],inactive
same,Potency,[4],inactive
Cn1c(=O)c2nc(/C=C/c3cccc(Cl)c3)n(C)c2n(C)c1=O,activation,[1],-2.33%
same,Potency,[2],inactive
same,Potency,[4],inactive
CC(=O)C1=C(O)C=C2Oc3c(C(C)=O)c(O)c(C)c(O)c3[C@]2(C)C1=O,activation,[1],-2.68%
same,Potency,[2],inactive
same,Potency,[4],inactive
C=CC(C)(O)CC/C=C(\C)C(=O)OC1C(O)C(CO)OC(OC(=O)C23CCC(C)(C)CC2C2=CCC4C5(C)CCC(OC6OC(COC7OCC(OC(C)=O)C(O)C7OC7OC(COC(C)=O)C(O)C(O)C7O)C(O)C(O)C6O)C(C)(C)C5CCC4(C)C2(C)C(O)C3O)C1OC1OCC(OC2OCC(O)C(OC3OCC(O)C(O)C3O)C2O)C(O)C1O (stereo not given),activation,[1],-9.16%
same,"activity change, negative = inhibition",[2],5.34% [at 11.2 µM]
same,"activity change, negative = inhibition",[4],15% [at 11.2 µM]
c1cc(-c2cc(C3CCNCC3)[nH]n2)ccn1,activation,[1],1.79%
same,Potency,[2],inactive
same,Potency,[4],inactive
CO[C@H]1O[C@@H]2O[C@]3(C)CC[C@H]4[C@H](C)CC[C@@H]([C@H]1C)[C@@]24OO3,activation,[1],10.3%
same,Potency,[2],inactive
same,Potency,[4],inactive
COC1C=C(C)C(O)(CO)C2(C)CCCC(C)(C)C12 (stereo not given),activation,[1],13%
same,Potency,[2],inactive
same,Potency,[4],inactive
CC(=O)OC[C@@]12C(=O)C[C@@H](C)[C@]3(C[C@@H](c4ccoc4)OC3=O)[C@H]1CC[C@H](OC(C)=O)[C@]21CO1,activation,[1],27.5%
same,Potency,[2],inactive
same,Potency,[4],inactive
O=C(O)c1cccc(C(=O)CCC2OC(n3cnc4c(=O)[nH]cnc43)C(O)C2O)c1 (stereo not given),activation,[1],15.3%
same,Potency,[2],inactive
same,Potency,[4],inactive
COc1c(C)c(OCC=C(C)C)cc2c1C(=O)NC2=O,activation,[1],-12.2%
same,Potency,[2],inactive
same,Potency,[4],inactive
CC12CCC3c4ccc(O)cc4CCC3C1CC(OC1OC(C(=O)O)C(O)C(O)C1O)C2O (stereo not given),activation,[1],-10.3%
same,Potency,[2],inactive
same,Potency,[4],inactive
CC(C)(C)c1ccc(-c2nc3ccccc3[nH]2)cc1,activation,[1],-14.3%
same,Potency,[2],inactive
same,Potency,[4],8.91 µM (active)
CC1CCC2(C)C(CC(O)C(O)C23CO3)C1(C)CCC1=CC(O)OC1=O (stereo not given),activation,[1],-2.29%
same,Potency,[2],inactive
same,Potency,[4],inactive
Cc1cc(OCCCS(C)(=O)=O)cc(C)c1-c1cccc(COc2ccc(C3=CC(=O)NS3=O)cc2)c1 (stereo not given),activation,[1],-18.3%
same,Potency,[2],inactive
same,Potency,[4],inactive
CC1C2=CC(=O)OC2(O)CC2C1CCC1C(C)(C)CCC(O)C21C (stereo not given),activation,[1],0.763%
same,Potency,[2],inactive
same,Potency,[4],inactive
CC1(C(=O)O)CCCC2(C)C1CCC13CC(CCC21)C1(CO)OC31 (stereo not given),activation,[1],-9.16%
same,Potency,[2],inactive
same,Potency,[4],inactive
COC1CC(=O)C23C(=O)NC(Cc4c[nH]c5ccccc45)C2C(C)C2(C)OC2C3/C=C/CC(C)CC1O (stereo not given),Potency,[1],13.1 µM (active)
same,Potency,[2],inactive
same,Potency,[4],inactive
CCOC(=O)c1csc(Nc2ccc(Cl)cc2)n1,activation,[1],-7%
same,Potency,[2],inactive
same,Potency,[4],inactive
CC1CC2OC3(OC2C(C)(C)O)C1C1(C)CCC24CC25CCC(O[C@@H]2OC[C@@H](O)[C@H](O)[C@H]2O)C(C)(C)C5CC=C4C1(C)C3O (stereo not given in full),activation,[1],-18.8%
same,Potency,[2],inactive
same,Potency,[4],inactive
